697 NFkB inh: lowers PMA/ionomycin-induced NF-kB signal in 697 B cells; 697 B-cell NF-kB luciferase reporter, 16 h; inhibition, % at 4 µM; 330,000 compounds, 0.33% hits; AID 435022; in the data active = inhibition above about 35%
Gli-Sufu antag: Gli-Sufu pathway antagonism; AID 588413; Sufu-KO-LIGHT fibroblasts, Gli luciferase reporter luminescence; inhibition, % at 5 µM; 340,000 compounds, 0.74% hits;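 active = inhibition above about 55%, limit read from the data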
Jurkat NFkB inh: inhibitors of the PMA/ionomycin-induced NF-kB reporter in Jurkat cells. 330,000 compounds, 0.53% hits. PMA/ionomycin-induced NF-kB luciferase reporter, luminescence. AID 435003. inhibition, % at 4 µM; in the data active = inhibition above about 50%
NR2F2 inh: NR2F2 (human) inhibition, primary screen; P24468; HEK293T NGFI-A luciferase reporter, luminescence; inhibition, % at 8.6 µM; 370,000 compounds, 0.7% hits; AID 686940;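 active = inhibition above a per-plate cutoff, mean inhibition of test wells between control levels plus 3 SD, cut at about 38% in these data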;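 also: cells cotransfected with COUP-TFII expression vector driving the NGFI-A reporter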
Target sequence (P24468 whole entry, looked up): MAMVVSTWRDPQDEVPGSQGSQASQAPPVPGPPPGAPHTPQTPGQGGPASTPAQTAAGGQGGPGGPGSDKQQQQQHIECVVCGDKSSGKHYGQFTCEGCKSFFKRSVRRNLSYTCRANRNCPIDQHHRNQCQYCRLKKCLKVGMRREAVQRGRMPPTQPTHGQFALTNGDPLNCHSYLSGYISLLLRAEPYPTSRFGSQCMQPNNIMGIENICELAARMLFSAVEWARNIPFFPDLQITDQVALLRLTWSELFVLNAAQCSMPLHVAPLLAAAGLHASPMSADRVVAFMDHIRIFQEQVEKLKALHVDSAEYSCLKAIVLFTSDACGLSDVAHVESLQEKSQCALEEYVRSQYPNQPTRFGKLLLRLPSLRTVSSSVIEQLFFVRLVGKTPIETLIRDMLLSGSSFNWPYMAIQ
GalR3 antag: human GalR3 antagonism | 360,000 compounds, 0.44% hits | AID 651719 | HEK293 GalR3-CNG cAMP membrane potential fluorescence; galR3 body fused to GalR1 C-terminus | O60755 | inhibition, % at 3 µM;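 active = inhibition above the screen-wide average plus 3 SD, cut at about 13% in these data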;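 also: forskolin and galanin both at EC90 stimulate the cells; cAMP rise reported by CNG channel membrane potential dye signal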
Target sequence (O60755 1-299 limits assumed): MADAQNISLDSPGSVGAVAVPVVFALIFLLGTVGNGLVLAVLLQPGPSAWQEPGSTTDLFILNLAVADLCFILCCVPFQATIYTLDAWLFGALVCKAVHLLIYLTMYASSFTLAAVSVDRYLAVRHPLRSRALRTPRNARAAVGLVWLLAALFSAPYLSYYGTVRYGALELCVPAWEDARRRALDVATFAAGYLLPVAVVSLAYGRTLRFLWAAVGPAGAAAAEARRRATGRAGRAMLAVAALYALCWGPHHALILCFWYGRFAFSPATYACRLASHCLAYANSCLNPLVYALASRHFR
Gli antag conf: Gli-SUFU antagonism confirmation, single concentration; shares compounds with Gli-Sufu antag; Sufu-KO-LIGHT cells, Gli luciferase reporter, luminescence; inhibition, % at 5 µM; 2,500 compounds, 40% hits;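 active = mean inhibition at 5 µM reaching about 45%, limit read from the data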
SufuKO cytotox: cytotoxic in Gli-SUFU antagonist counter-screen; shares compounds with Gli-Sufu antag; Sufu-KO-LIGHT cells cytotoxicity, ATP luminescence; cytotoxicity, % at 5 µM; 2,500 compounds, 32% hits;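 active = mean cytotoxicity at 5 µM above about 25%, limit read from the data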;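 also: cells exposed to compound overnight for roughly 16 to 18 hours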
Wnt3a cs: counter-screen for Gli-SUFU antagonists: Wnt3a reporter inhibition; shares compounds with Gli-Sufu antag; Wnt-LIGHT cells, Wnt3a-driven luciferase reporter, luminescence; inhibition, % at 6.25 µM; 2,500 compounds, 20% hits; AID 651995;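 active = mean inhibition above about 25%, limit read from the data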
Each line names hits and unclear results; the compound was inactive in the other large screens (follow-up assays come after a bar, where shown). An excerpt weighted towards active compounds, which were near 2% of everything screened.

Cc1cccc(CCNC(=O)Cn2nc(-c3ccccc3)ccc2=O)c1	none (no result: 697 NFkB inh, Gli-Sufu antag, Jurkat NFkB inh, GalR3 antag)
O=C(NCCCN1CCOCC1)c1ccc2c(=O)n(Cc3ccc(Cl)cc3)c(=S)[nH]c2c1	none | Gli antag conf inactive | SufuKO cytotox 25.4 | Wnt3a cs inactive
O=C(Cn1cc(C(=O)c2ccco2)c2ccccc21)Nc1ccccc1F	Gli-Sufu antag 60 | Gli antag conf 73 | SufuKO cytotox inactive | Wnt3a cs inactive
Cc1cccc(OCC(=O)Nc2cc(C)c(C)cc2O)c1	none
COc1cc(NC(=O)CSc2nc(C)cc(C)n2)cc(OC)c1OC	none | Gli antag conf inactive | SufuKO cytotox inactive | Wnt3a cs inactive
COc1ccccc1NC(=O)N1CCCC1C(=O)NCc1ccccc1 (stereo not given)	none
CCCCCCc1cc2cc(C(=O)Nc3ccc(OC)cc3)c(=O)oc2cc1O	none
O=C(COC(=O)c1cnc(Cl)c(Cl)c1)NCCC1=CCCCC1	none | Gli antag conf inactive | SufuKO cytotox inactive | Wnt3a cs inactive
N#Cc1ccsc1NC(=O)CCN1CCN(C(c2ccccc2)c2ccccc2)CC1	none | Gli antag conf inactive | SufuKO cytotox inactive | Wnt3a cs inactive
COc1ccc(-n2cc(-c3ccc(Br)cc3)[nH]c2=S)cc1	none
O=C(NN=C1CCCC1)c1ccc(O)cc1	none | Gli antag conf inactive | SufuKO cytotox inactive | Wnt3a cs inactive
COc1ccc(CNC2CCN(Cc3ccccc3)CC2)cc1	Gli-Sufu antag 58.2 | Gli antag conf inactive | SufuKO cytotox inactive | Wnt3a cs inactive
Cc1ccc(-c2nc(-c3ccccc3)no2)c(Cl)c1	Gli-Sufu antag 67.4 | Gli antag conf 68.9 | SufuKO cytotox 79.5 | Wnt3a cs 102.5
O=C(NCCCN1CCOCC1)c1ccc(CSc2ccc(Cl)cc2)cc1	Gli-Sufu antag 57.5 | Gli antag conf inactive | SufuKO cytotox inactive | Wnt3a cs inactive
CCOC(=O)N1CCN(C(=O)C(C)N(c2ccc(Oc3ccccc3)cc2)S(C)(=O)=O)CC1 (stereo not given)	none
CCCn1c(Sc2nc3c(c(=O)[nH]c(=O)n3C)n2CCC)nc2c1c(=O)[nH]c(=O)n2C	Gli-Sufu antag 99.0 | Gli antag conf inactive | SufuKO cytotox inactive | Wnt3a cs inactive
Cc1ccc(CNc2nc(-c3cccs3)nc3ccccc23)cc1	none | Gli antag conf inactive | SufuKO cytotox inactive | Wnt3a cs inactive
Cn1c(SCC(=O)NCc2ccc(F)cc2)ncc(C(=O)Nc2ccccc2)c1=O	none | Gli antag conf inactive | SufuKO cytotox inactive | Wnt3a cs inactive
N#Cc1c(-c2cccc(Br)c2)cc(-c2cccnc2)nc1N	none | Gli antag conf inactive | SufuKO cytotox inactive | Wnt3a cs inactive
CCC[C@H]1[C@@H](OC(=O)NCc2cccs2)CC[C@@]23CCCN2C(=O)CCC[C@@H]13	none (no result: 697 NFkB inh, Gli-Sufu antag, Jurkat NFkB inh, GalR3 antag)
Cc1cc(-c2ccccc2)cc(-c2ccccc2)[n+]1C	Gli-Sufu antag 65 | Gli antag conf 70 | SufuKO cytotox 27 | Wnt3a cs inactive
CC1CCCCN1C(=O)Cn1cnc2cc([N+](=O)[O-])ccc2c1=O (stereo not given)	Gli-Sufu antag 55 | Gli antag conf inactive | SufuKO cytotox inactive | Wnt3a cs inactive
COc1ccc2c(c1)nc(SCC(=O)C(C)(C)C)n2C	Gli-Sufu antag 63.8 | Gli antag conf inactive | SufuKO cytotox inactive | Wnt3a cs inactive
COc1cc(OC)cc(C(=O)N2CC(=O)Nc3ccccc32)c1	none | Gli antag conf inactive | SufuKO cytotox 48 | Wnt3a cs inactive
COc1cc(NC(=O)c2ccccc2)c(C)cc1NC(=O)CSc1nnc(COc2ccccc2)n1Cc1ccco1	none (no result: 697 NFkB inh, Gli-Sufu antag, Jurkat NFkB inh, GalR3 antag)
CN(C)c1ccc(NC(=O)CN2CCC(N3CCCCC3)CC2)cc1	none | Gli antag conf inactive | SufuKO cytotox inactive | Wnt3a cs inactive
COc1ccc(C(=O)C2(C(=O)NCc3ccccc3)CC(c3ccccc3C(F)(F)F)=NO2)cc1 (stereo not given)	none (no result: 697 NFkB inh, Gli-Sufu antag, Jurkat NFkB inh, GalR3 antag)
CC1CCC2(CC1)CCC2NCc1ccc(Cl)cc1 (stereo not given)	none (no result: 697 NFkB inh, Gli-Sufu antag, Jurkat NFkB inh, GalR3 antag)
C#CCOCCOCCOCCNc1nc(N2CCN(C(=O)CCCCCCCCCCNC(=O)[C@H](CCCCN)n3cc(C)nn3)CC2)nc(N2CCN(C(=O)CCCCCCCCCCNC(=O)[C@@H]([C@H](C)O)n3cc(C)nn3)CC2)n1	none (no result: NR2F2 inh, GalR3 antag)
CCC1=Nc2cc(C(=O)NCc3ccco3)ccc2Sc2ccccc21	none
FC(F)Oc1ccc(-c2c[n+]3c(n2-c2ccccc2)CCCCC3)cc1	Gli-Sufu antag 59.9 | Gli antag conf 69.5 | SufuKO cytotox inactive | Wnt3a cs inactive
CCC1(O)C(=O)OCc2c1cc1n(c2=O)Cc2cc3cc(O)ccc3nc2-1 (stereo not given)	none (no result: 697 NFkB inh, Jurkat NFkB inh) | Gli antag conf 64 | SufuKO cytotox 51 | Wnt3a cs inactive
CC1Cc2ccccc2N1C(=O)C1CCCN1S(=O)(=O)c1ccc(Cl)cc1 (stereo not given)	Gli-Sufu antag 99 | Gli antag conf inactive | SufuKO cytotox inactive | Wnt3a cs inactive
CSc1ccc(Cn2c(C)c(C(=O)NCc3ccc(Cl)c(Cl)c3)sc2=O)cc1	none (no result: 697 NFkB inh, Gli-Sufu antag, Jurkat NFkB inh)
COc1ccccc1OCC(=O)Nc1ccc(C(N)=O)cc1	Gli-Sufu antag 69 | Gli antag conf inactive | SufuKO cytotox inactive | Wnt3a cs inactive
COc1ccc(-c2c[n+]3c(n2-c2ccccc2)CCCCC3)cc1	Gli-Sufu antag 83.7 | Gli antag conf 85.4 | SufuKO cytotox 35.3 | Wnt3a cs 34.2
COC(=O)[C@]12C[C@H](CC(=O)N3CCN(C(=O)c4ccco4)CC3)C(=O)N(Cc3ccco3)C1=C[C@H](COCc1ccccc1)O[C@@H]2C	none (no result: 697 NFkB inh, Gli-Sufu antag, Jurkat NFkB inh, GalR3 antag)
CCn1c(COc2ccc3c(c2)OCO3)nnc1SCC(=O)c1ccccc1	Gli-Sufu antag 67 | Gli antag conf inactive | SufuKO cytotox inactive | Wnt3a cs inactive
COc1cc(/C=C2/NC(=O)N(Cc3ccccc3F)C2=O)ccc1Oc1ccc([N+](=O)[O-])cn1	none
O=C(Nc1nc2ncccn2c1-c1ccc(F)c(F)c1)c1ccccc1	none (no result: 697 NFkB inh, Gli-Sufu antag, Jurkat NFkB inh, GalR3 antag)
CCOC(=O)[C@@]12CCC3=C1N(CCC3)C(=O)[C@H](CC(=O)NCc1cccc(C(F)(F)F)c1)C2	none (no result: 697 NFkB inh, Gli-Sufu antag, Jurkat NFkB inh, GalR3 antag)
Cc1cc(C)cc(NC(=S)N(CCN(C)C)C(C)c2cccnc2)c1 (stereo not given)	none | Gli antag conf inactive | SufuKO cytotox inactive | Wnt3a cs inactive
COC(=O)C1CN(Cc2cn(Cc3ccc(C)cc3)nn2)CCS(=O)(=O)N1Cc1ccc(F)cc1 (stereo not given)	none (no result: 697 NFkB inh, Gli-Sufu antag, Jurkat NFkB inh, GalR3 antag)
CCOC(=O)[C@@]12CCCC3=C1N(CCC3)C(=O)[C@H]2CC(=O)NCc1cccc2ccccc12	none (no result: 697 NFkB inh, Gli-Sufu antag, Jurkat NFkB inh, GalR3 antag)
CCC[C@H]1[C@H](N)CC[C@@]23CCCN2C(=O)CCC[C@@H]13	none (no result: 697 NFkB inh, Gli-Sufu antag, Jurkat NFkB inh, GalR3 antag)
O=C1c2ccccc2NC(c2cccc(F)c2)N1Cc1ccco1 (stereo not given)	Gli-Sufu antag 64.6 | Gli antag conf inactive | SufuKO cytotox inactive | Wnt3a cs inactive
CCOCCCNC(=O)c1ccc2c(c1)ncn2-c1ccccc1OC	Gli-Sufu antag 61 | Gli antag conf inactive | SufuKO cytotox inactive | Wnt3a cs inactive
O=C(NCCCn1ccnc1)/C(=C\c1cccnc1)NC(=O)c1ccco1	none
